The record followed here is PubChem BioAssay AID372 (MTDP, 2006).

Out of some 100,000 compounds screened, about 770 (0.77%) were called active. The full list was thinned out, with actives kept by preference. Values without a mark were called inactive. No stated cut-off is given here; in the data, active means inhibition above about 50%; inactive means the rest.

The target in this assay is Gag-Pol polyprotein (Human immunodeficiency virus type 1 group M subtype B (isolate HXB2)) (UniProt P04585). The assay is described as follows: RNase H inhibition, HIV 1 Gag Pol polyprotein, FRET biochemical assay, screening (AID 372). Conditions: HIV-1 RT RNase H, FRET RNA/DNA substrate fluorescence; at 10 µM; hits give high values.
As to `O=C(Nc1ccc2oc(-c3cccc4ccccc34)nc2c1)c1cc([N+](=O)[O-])ccc1Cl`, the inhibition was 21%.
As for `O=C(Cc1ccccc1Cl)c1ccc(O)cc1O`, the figure is 7%; as for `Cc1cc(C)nc(SCC(=O)c2ccc(F)cc2)n1`, 13%; as for `O=C(/C=C/c1ccccc1)Nc1nc2ccc(Br)cc2s1`, 48%.
On to `Cc1ccc(S(=O)(=O)N(CC(O)CN(CC(C)C)CC(C)C)c2cccc(C)c2)cc1` (stereo not given), for which the inhibition is 9%.
As for `CC(=O)N/C(=C\c1ccccc1)C(=O)NCC(=O)O`, the figure is 6%; as for `Cc1ccc(C)n1-c1ccc(OCC(=O)O)cc1`, 54% (active).
For the compound `COc1ccccc1CC(=O)Nc1ccc(Br)cc1`, the inhibition is 38%.
The result for `O=C1N=c2ccc(Cl)cc2=C1c1sc(=O)n(-c2ccccc2)c1O` reads 42%; that for `CCOc1ccc(NC(=S)NC(=O)/C=C/c2ccc(F)cc2)c([N+](=O)[O-])c1`, 84% (active).
The result for `CCCCOC(=O)C1=C(C)NC(=O)NC1c1ccc(Br)cc1` (stereo not given) reads 23%.
The result for `O=C(NC(=S)Nc1ccc(F)c([N+](=O)[O-])c1)c1cccc(Cl)c1` reads 22%; that for `O=c1/c(=C/c2cc([N+](=O)[O-])ccc2OCCCOc2ccccc2)sc2nc3ccccc3n12`, 4%.
For the compound `COc1ccc(OC)c(/C=C2/SC(=S)N(c3ccc(Cl)cc3)C2=O)c1`, the inhibition was 4%.
The result for `O=c1[nH]c2ccccc2c(O)c1-c1ccccc1[N+](=O)[O-]` reads 1%.
As for `CCCCCCCC(=O)NNC(=O)c1cccs1`, the figure is 0%.
On to `CC(C)=NNC(=O)C(=O)Nc1ccc(Cl)c(Cl)c1`, for which the inhibition is 12%.
As for `O=C(/C=C/c1ccc(-c2ccccc2Cl)o1)c1ccc(F)cc1`, the figure is 47%.
As for `Cc1ccc(NC(=O)C(C(C)C)N2C(=O)c3ccccc3C2=O)c(C)c1` (stereo not given), the figure is 12%.
As for `COc1ccc(C(=O)CSc2nc3c(c(-c4ccc(C)o4)c2C#N)CCCC3)cc1`, the figure is 15%; as for `S=C(NCCC(c1ccccc1)c1ccccc1)Nc1ccc(Cl)cc1Cl`, 12%; as for `COc1ccc(OC)c(NC(=O)c2cnccn2)c1`, 6%.
`Cc1ccc(-c2nc3cc(NC(=O)c4ccc([N+](=O)[O-])o4)ccc3o2)cc1Br`: the inhibition was 54% (active).
As for `CCOc1ccc(C2=NNC(=O)CC2)cc1`, the figure is 10%; as for `CCOc1ccc(C(=O)NCc2ccco2)cc1Br`, 5%.

By inhibition is commonly meant the percentage by which the read-out fell short of the control.
